Source: PubChem (Broad Institute)
Tcruzi prolif: blocks T. cruzi growth in NIH3T3 culture | T. cruzi beta-gal in NIH3T3, GalScreen luminescence, 90 h | inhibition, % at 8.34 µM | 77,000 compounds, 5.9% hits | AID 624255;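 active = mean inhibition above about 93%, with at least 55% of replicates each passing it, limit read from the data, passing the limit was not always enough; inconclusive = only one of those two conditions holds; inactive = neither condition holds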
C diff growth: inhibitors of Clostridium difficile growth; growth activity, negative = inhibition, % at 16 µg/mL (by protocol); 86,000 compounds, 0.25% hits; Clostridium difficile clinical isolate growth, OD600, 24 h; hits give low values; AID 1259249;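 active = mean growth activity at or below -80% and every replicate also at or below -80%; inconclusive = mean at or below -80% but some replicate above -80%; inactive = mean growth activity above -80%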;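 also: 0% = DMSO wells and -100% = levofloxacin 16 µg/mL wells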
Pf Dd2 inh: P. falciparum Dd2 growth inhibition; SYBR Green, 72 h; hits give low values; activity change, % at 10 µM; 94,000 compounds, 2.3% hits; AID 1159554; in the data active = activity change below about -80%; inconclusive = no clear call, values can overlap the other calls
An asterisk follows results filed as active; ? = inconclusive; . = not tested or not shown; ! = not active in a repeat. A selection: hits, their analogues and other compounds. The true share with any hit is near 6.8%.

SMILES	Tcruzi prolif	C diff growth	Pf Dd2 inh
Cn1cnc(S(=O)(=O)N[C@@H]2CC[C@H](CC(=O)NCC3CCCCC3)O[C@@H]2CO)c1	18	6	-8
O=C(C1CCCC1)N1CC[C@@H]2[C@H](CO)Nc3ccc(-c4cccc(F)c4)cc3[C@@H]21	.	65	-65
O=C(C[C@H]1C=C[C@@H](NC(=O)Cc2cccnc2)[C@H](CO)O1)Nc1ccc(-c2ccccc2)cc1	.	-2	-6
C[C@H](CO)N1C[C@H](C)[C@H](CN(C)S(C)(=O)=O)Oc2cc(C#Cc3ccccc3)ccc2S1(=O)=O	65	3	-54
CO[C@@H]1CN(C)C(=O)c2cc(NC(=O)NC3CCCCC3)ccc2OC[C@H](C)NC[C@H]1C	63	.	.
Cc1ccc(-c2cnc3c(c2)C(=O)N([C@H](C)CO)C[C@H](C)[C@H](CN(C)C(=O)c2ccccc2)O3)cc1	-13	-3	-8
O=C(NC1CCCC1)N1CCCCN2[C@H](C1)[C@H](c1ccc(-c3ccncc3)cc1)[C@@H]2CO	-5	-6	-6
CC(C)NC(=O)Nc1ccc2c(c1)CC(=O)N([C@H](C)CO)C[C@@H](C)[C@@H](CN(C)S(=O)(=O)c1cn(C)cn1)O2	0	-1	33
C[C@H](O)C#Cc1ccc2c(c1)O[C@H](CN(C)Cc1cccnc1)[C@H](C)CN([C@@H](C)CO)S2(=O)=O	.	-5	7
O=C(NCC[C@@H]1CC[C@@H](NC(=O)C2CCCC2)[C@H](CO)O1)c1ccc(F)cc1	.	-1	1
COc1ccc(NC(=O)N2CCCCN3[C@H](CO)[C@H](c4ccc(C#CCC(C)C)cc4)[C@H]3C2)cc1	60	33	-55
COc1ccc(CN2CC3(C2)CN(C(=O)CN(C)C)[C@@H](CO)c2[nH]c4cc(OC)ccc4c23)cc1	.	6	-86*
C[C@@H]1CN([C@@H](C)CO)C(=O)c2cccc(NC(=O)C3CC3)c2O[C@@H]1CN(C)S(=O)(=O)c1cn(C)cn1	11	7	31
CC(C)NC(=O)Nc1cccc2c1O[C@H](CN(C)Cc1ccc(-c3ccccc3)cc1)[C@H](C)CN([C@@H](C)CO)C2=O	-42	17	-85*
CNC[C@H]1OCCCC[C@@H](C)Oc2ccc(NC(=O)Nc3ccccc3)cc2C(=O)N([C@H](C)CO)C[C@@H]1C	-35	2	-38
N#C[C@H]1[C@@H](c2ccc(C3=CCCCC3)cc2)[C@H](CO)N1C(=O)NC1CCCC1	.	37	15
COc1ccc2c3c([nH]c2c1)[C@@H](CO)N(CC1CC1)CC31CN(C(=O)c2ccccc2)C1	.	9	-85*
COc1ccc2c3c([nH]c2c1)[C@@H](CO)N(C(=O)Nc1ccc(F)cc1)CC31CN(Cc2ccccc2OC)C1	.	-11	-92*
CCCNC(=O)C[C@@H]1CC[C@H]2[C@H](COc3ccc(NC(=O)NCC)cc3C(=O)N2C)O1	21	-7	14
C[C@@H]1CCCCO[C@@H](CN(C)C(=O)c2ccncc2)[C@H](C)CN([C@@H](C)CO)C(=O)c2cc(NS(=O)(=O)c3cn(C)cn3)ccc2O1	-35	3	29
C[C@H](CO)N1C[C@H](C)[C@H](CN(C)CC2CCCCC2)Oc2ccc(NS(=O)(=O)c3ccccc3)cc2C1=O	-12	18	-3
COc1ccccc1-c1ccc2c(c1)O[C@@H](CN(C)C(C)=O)[C@@H](C)CN([C@@H](C)CO)S2(=O)=O	.	0	0
Cc1ccccc1-c1ccc([C@@H]2[C@H](CO)N3CCCCN(S(=O)(=O)Cc4ccccc4)C[C@@H]23)cc1	33	-42	-72
C[C@H](CO)N1C[C@H](C)[C@H](CN(C)Cc2ccc(C(=O)Nc3ccccc3N)cc2)Oc2c(NS(=O)(=O)c3ccc(Cl)cc3)cccc2C1=O	.	9	-89*
CC(C)CC#Cc1ccc([C@@H]2[C@H]3CN(C(=O)Nc4ccccc4)CCCCN3[C@H]2CO)cc1	48	57	-13
SMILES	Tcruzi prolif	C diff growth	Pf Dd2 inh
C[C@H](CO)N1C[C@H](C)[C@@H](CN(C)C)OCCCC[C@H](C)Oc2ccc(NC(=O)c3ccncc3)cc2C1=O	3	1	.
CN1C(=O)c2cc(NC(=O)c3cscn3)ccc2OC[C@@H]2O[C@@H](CC(=O)N3CCCCC3)CC[C@@H]21	-13	-5	-6
CO[C@@H]1CN(C)C(=O)c2ccc(NC(=O)Cc3ccccc3)cc2OC[C@H](C)N(C(=O)c2ccccc2F)C[C@@H]1C	44	.	-75
COc1ccc(CN(C)C[C@@H]2OCCCC[C@H](C)Oc3ccc(NC(=O)Nc4ccc(C(F)(F)F)cc4)cc3C(=O)N([C@@H](C)CO)C[C@@H]2C)cc1	96	-15	-87*
O=C(C1CC1)N1C[C@@H]2N[C@H](C1)C2c1ccc(/C=C/c2ccccc2)cc1 (stereo partly specified)	.	-7	1
COc1ccc(S(=O)(=O)N2CCCCN3[C@@H](CO)[C@H](c4ccc(-c5cccnc5)cc4)[C@@H]3C2)cc1	79	-12	-23
Fc1cccc(-c2ccc(C3[C@@H]4CN(Cc5cccnc5)C[C@H]3N4)cc2)c1 (stereo partly specified)	.	-6	-90*!
O=C(c1ccc(F)cc1)N1CC(=O)N2[C@H](CO)[C@H](c3ccc(-c4cccnc4)cc3)[C@H]2C1	.	-10	-87*
C[C@@H]1CN([C@H](C)CO)C(=O)c2cc(NC(=O)Nc3ccc4c(c3)OCO4)ccc2O[C@@H](C)CCCCO[C@@H]1CN(C)S(=O)(=O)c1ccc(Cl)cc1	51	7	-88*
OC[C@@H]1Nc2ccc(C#Cc3cccc(F)c3)cc2[C@@H]2NCC[C@H]12	.	-98*	-91*
CCC(=O)N1[C@H](CO)[C@H](c2ccc(C3=CCCCC3)cc2)[C@H]1CNC1CCCC1	.	35	-90*
CC(=O)N(C)C[C@H]1Oc2cc(-c3cccc(C#N)c3)ccc2S(=O)(=O)N([C@H](C)CO)C[C@H]1C	21	-2	-13
COc1cccc(NC(=O)N(C)C[C@H]2Oc3cc(C#CC4(O)CCCC4)ccc3S(=O)(=O)N([C@H](C)CO)C[C@@H]2C)c1	.	1	-13
